This is part of a sample that, as a whole, favours compounds with a hit. Of some 83,000 tested, about 20% had one in any assay.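 Percent growth is the endpoint: 0 to 100 indicates growth inhibition (40 means 60% inhibition), 0 means no net growth, and negative values indicate cell death.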 A number with no mark means an inactive call. The source made the active and inactive calls. Rule for the calls: active = growth percent below 10; inactive = the rest.
Assays:
Experiment in all cases: NCI-60 one-dose screen, 48 h (100 = growth as untreated, 0 = no growth, -100 = all killed)
Conditions in all cases: 10 µM unless noted
DU-145 prostate = tested on: DU-145 prostate
K-562 leukemia = tested on: K-562 leukemia
MALME-3M melanoma = tested on: MALME-3M melanoma
MDA-MB-231 breast = tested on: MDA-MB-231 breast
RXF 393 renal = tested on: RXF 393 renal
SF-268 CNS = tested on: SF-268 CNS
SF-539 CNS = tested on: SF-539 CNS
UACC-257 melanoma = tested on: UACC-257 melanoma
M14 melanoma = tested on: M14 melanoma

SMILES | growth (DU-145 prostate) | growth (K-562 leukemia) | growth (MALME-3M melanoma) | growth (MDA-MB-231 breast) | growth (RXF 393 renal) | growth (SF-268 CNS) | growth (SF-539 CNS) | growth (UACC-257 melanoma) | growth (M14 melanoma)
CC(COC(=O)c1ccccc1)N1CC2CCC(C1)O2 (stereo unspecified) | 107% | 97.3% | 104% | 107% | 106% | 106% | 100% | 92.7% | 99.3%
CCCCCCCCNC(C)C(O)c1ccc(SC(C)C)cc1 (stereo unspecified) | -25.5% (active) | -59.8% (active) | -78% (active) | 89.7% | 37.5% | 34.9% | 26.8% | 56% | -17.4% (active)
CCOC(=O)c1ccc(NC(=O)NC2=NCCS2)cc1 | 0.751% (active) | 58.6% | 8.27% (active) | 51.8% | -15.3% (active) | 40.4% | 1.9% (active) | 80.5% | 34.9%
COc1cc(C2Nc3ccccc3S2)cc(CN2CCOCC2)c1O (stereo unspecified) | 101% | 46.9% | 66.7% | 63.6% | 78.5% | 91.1% | 82.3% | 78.2% | 55.5%
C#CC[C@@H]1C[C@]2(C)[C@H]3CC[C@@H]4[C@H]5C(C(=C)C)CC[C@]5(C(=O)NCCCCCCCCN)CC[C@@]4(C)[C@]3(C)CC[C@H]2C(C)(C)[C@H]1OC(C)=O (stereo partly specified) | 75.3% | -41.8% (active) | 111% | 67.9% | 71.5% | 91.2% | 88.3% | 119% | 102%
Nc1nc(N)c2cc(CNc3ccc(Cl)c(Cl)c3)ccc2n1 | 44.6% | -72.3% (active) | 47.1% | -23.9% (active) | 26.5% | 35% | 23.7% | 32.4% | -69.7% (active)
Cc1c(O)c(=O)n(-c2ccccc2)n1C | 116% | 106% | 112% | 99.1% | 124% | 114% | 97.6% | 119% | 100%
O=C1Nc2ccccc2/C1=C/c1c[nH]c2ccccc12 | 98.1% | 82.8% | 88.1% | 71.7% | 90.9% | 87.8% | 80.6% | 89.2% | 91.8%
O=C(C=P(c1ccccc1)(c1ccccc1)c1ccccc1)CCl | -36.5% (active) | -6.42% (active) | -69.7% (active) | 16.2% | -71.1% (active) | -12.2% (active) | -20% (active) | -73.5% (active) | -61.5% (active)
[O-]/[N+](=C\c1ccccc1)CC1(O)CCCCC1 | 109% | 95.7% | 108% | 101% | 107% | 105% | 97% | 102% | 109%
Nc1nc(N)c2cc(Sc3ccc(Cl)cc3)ccc2n1 | 29.7% | 4.88% (active) | 56.7% | 31.3% | 42.4% | 31.1% | 35% | 40.1% | 27.8%
Cc1cc(-c2nnc(/C=C/c3ccc4c(c3)OCO4)o2)n[nH]1 | 83.4% | 23.5% | 49.4% | 54.4% | 85.5% | 74.9% | 46.3% | 78.1% | 46.3%
CC(C)COC(=O)NC(C)(C)C | 115% | 92.8% | 107% | 119% | 113% | 109% | 101% | 102% | 104%
O=[N+]([O-])c1cccc(N=C(Nc2cccc([N+](=O)[O-])c2)c2ccccc2)c1 | 98.2% | 45% | 79.7% | 83.9% | 82% | 96.6% | 87.1% | 92.4% | 85.7%
CCc1ccc(Nc2cc(C)c3ccc(O)cc3n2)cc1 | 94.8% | 20.3% | 17.5% | 31.1% | 52.6% | 68.1% | 89.1% | 39.4% | 45.4%
COc1ccc(C(=O)c2c(N)nc3n2CCCC3)cc1OC | 107% | 90.6% | 99.9% | 115% | 111% | 106% | 102% | 100% | 103%
CCNC(=S)N(Cc1ccccc1)Cc1ccccc1 | 124% | 100% | 105% | 116% | 126% | 116% | 104% | 98.7% | 108%
COc1ccc2nc(C)cc(Nc3ccccc3O)c2c1 | 63.9% | 6.3% (active) | -12.4% (active) | 9.5% (active) | -41.7% (active) | 64.8% | -72.7% (active) | 75.1% | 81.8%
CCC(=O)NC(O)C(Cl)(Cl)C(C)Cl (stereo unspecified) | 116% | 112% | 87% | 99.8% | 111% | 109% | 99.3% | 93.4% | 98.7%
O=C(Nc1ccc(OS(=O)(=O)c2ccc(F)cc2)cc1)C12CC3CC(CC(C3)C1)C2 | 87.1% | 27.5% | 99.7% | 59.2% | 58.6% | 78.4% | 61% | 65.3% | 58.8%
COc1ccc2[nH]c(O)c(/C=c3/ccc4c(c3)N=C(c3ccc(F)cc3)N=4)c2c1 | 67.6% | 57.7% | -18.6% (active) | 83.2% | 11.5% | 83.2% | 80.3% | 82.5% | 68.4%
CCN(CC)CCCCCCCNc1cc(OC)cc2c(C)ccnc12 | 102% | 36.7% | 103% | 54.1% | 91.6% | 91.1% | 91.3% | 92.6% | 97.6%
O=C(c1ccc(C(F)(F)F)c(Cl)c1)N(Cc1ccc(Cl)cc1)c1ccc(-c2cc(C(F)(F)F)[nH]n2)c(O)c1 | 12.8% | 7.36% (active) | 1.34% (active) | -35.7% (active) | -9.88% (active) | 7.06% (active) | 2.09% (active) | 10.3% | 10.9%
CCCC(CCC)NCC(O)c1cc(-c2ccc(C(F)(F)F)cc2)nc(C(F)(F)F)c1 (stereo unspecified) | -26.2% (active) | -51.1% (active) | -63.7% (active) | -66.9% (active) | -97% (active) | -40.5% (active) | -72.2% (active) | -76.9% (active) | -74.8% (active)
CC(CN1CCN(C)CC1)CN1c2ccccc2Sc2ccc(C(F)(F)F)cc21 (stereo unspecified) | 61.7% | -31.2% (active) | 62.9% | 27.6% | 18.7% | 52.2% | 67.5% | 30% | 0.817% (active)
Cc1ccc(-c2cnc3sc4ccc(Cl)cc4n23)cc1 | 101% | 110% | 110% | 85% | 104% | 98.5% | 94.4% | 112% | 100%
C[C@@H](C[C@H](CC1CC1)c1ccccc1)c1ccc2ccccc2c1 | 106% | 104% | 96.7% | 106% | 117% | 98.5% | 96.9% | 106% | 102%
CCN(C(=O)Nc1cccc2ccccc12)c1ccccc1 | 107% | 89.3% | 90.6% | 105% | 120% | 104% | 93.5% | 112% | 106%
CC(C)N=C1CCCC1C(=S)SSC(=S)C1CCCC1=NC(C)C (stereo unspecified) | 64.9% | 34.9% | 53.8% | 76.9% | 78.3% | 68.6% | 83.4% | 69.7% | 64.4%

— PubChem BioAssay (NCI)
